Assay outcomes: PubChem BioAssay, National Center for Advancing Translational Sciences (NCATS)
DRD3 agonist = qHTS of D3 Dopamine Receptor Agonist: qHTS; D(3) dopamine receptor (Homo sapiens), P35462; D3R DiscoveRx beta-arrestin cells, luminescence, 90 min; max activation, %; 0.58% of 410,000 active; in the data active means max activation above about 30%; further: 0% is about no effect
Target sequence (P35462 whole entry, looked up): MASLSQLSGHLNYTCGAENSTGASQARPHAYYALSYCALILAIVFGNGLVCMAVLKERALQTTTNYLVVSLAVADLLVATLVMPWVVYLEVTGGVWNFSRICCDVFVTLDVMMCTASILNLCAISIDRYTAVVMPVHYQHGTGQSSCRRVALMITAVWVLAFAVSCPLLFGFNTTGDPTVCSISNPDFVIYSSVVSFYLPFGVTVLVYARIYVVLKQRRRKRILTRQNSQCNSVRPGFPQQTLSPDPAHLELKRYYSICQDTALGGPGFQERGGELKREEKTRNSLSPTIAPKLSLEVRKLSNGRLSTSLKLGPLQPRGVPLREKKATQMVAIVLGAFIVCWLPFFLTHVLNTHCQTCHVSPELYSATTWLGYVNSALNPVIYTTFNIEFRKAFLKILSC
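Agonist-mode cell screen: cells plated at 1500/well and incubated overnight at 37 °C, then exposed to library compounds for 90 min at 37 °C. Detection reagent was added for 30–60 min at room temperature, and luminescence was read.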
uPA generation = qHTS for Inhibitors of Cell Surface uPA Generation. cell surface uPA generation assay, qHTS. Potency, µM (doses to about 38.3 µM), without a hit: top-dose activity change, negative = inhibition, usual class: inhibitors. 0.31% of 330,000 active. AID 540303, 2011; active means well fitted inhibition curve with a large enough effect; inconclusive means small, poorly fitted or top-dose-only effect; inactive means no such curve, though single readings can be large or run the other way; tested in mouse RAW 264.7 cells; further: potency means the concentration at half of the fitted maximal effect; on the % scale 0 is the no-effect control and ±100 the full control effect; nearly all actives have a fitted effect of over 55% in size
D3 antag = qHTS of D3 Dopamine Receptor Antagonist: qHTS; D(3) dopamine receptor (Homo sapiens), P35462; max response, negative = inhibition, %; D3R cells, DiscoveRx beta-arrestin luminescence, antagonist mode; stronger effect = lower value; AID 652054, 2013; 2.5% of 360,000 active; in the data active means max response below about -50%; inconclusive means no clear call, values can overlap the other calls; further: on the % scale 0 is the no-effect control and ±100 the full control effect
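Cells plated overnight at 1500 cells/well, then exposed to library compounds with dopamine controls for 90 minutes at 37 degrees C. DiscoveRx reagent added for 30–60 minutes at room temperature; luminescence read, quantitative HTS format.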
RGS4 inh = Inhibitors of Regulator of G Protein Signaling (RGS) 4: qHTS. Regulator of G-protein signaling 4 (Homo sapiens), P49798. Transcreener GDP fluorescence polarization, RGS4-accelerated GTP hydrolysis. Potency, µM (titrated, usually from 114 µM), for the others: at the top dose activity change, negative = inhibition, hits mostly inhibitors. 0.039% of 390,000 active. AID 504845, 2011; active means well fitted inhibition curve with a large enough effect; inconclusive means small, poorly fitted or top-dose-only effect; inactive means no such curve, though single readings can be large or run the other way; further: potency means the concentration at half of the fitted maximal effect; on the % scale 0 is the no-effect control and ±100 the full control effect; nearly all actives have a fitted effect of over 75% in size
Target sequence (P49798 whole entry, looked up): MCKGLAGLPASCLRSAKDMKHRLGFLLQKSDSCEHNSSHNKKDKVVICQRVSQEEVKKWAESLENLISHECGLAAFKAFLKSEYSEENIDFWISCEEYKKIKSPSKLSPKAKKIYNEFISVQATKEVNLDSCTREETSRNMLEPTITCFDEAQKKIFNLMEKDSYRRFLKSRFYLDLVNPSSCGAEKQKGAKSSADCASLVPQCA
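MLSMR compounds (23 nl, pin-transferred) preincubated 10 min at room temperature with a 500nM (2x) first reagent, then RGS4 at 900nM (2x) plus Transcreener GDP mix added; fluorescence polarization (620/688 nm) read before and after 90 min at 30 °C.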
An asterisk follows results filed as active; [ ] = another dose, or the depositor's remark. Most compounds without a hit are left out; they make up all but 3.1% or so of the library.

`Cc1cc2[nH]c3c(c[n+](C)c4ccccc34)c2cc1C` gave DRD3 agonist -18, uPA generation inconclusive, D3 antag -12 and RGS4 inh -9%.
Screening O=C(CCC(=O)N1CCOc2ccc(Cl)cc21)NCCCN1CCN(c2ccccc2F)CC1 returned DRD3 agonist 4, uPA generation -13%, D3 antag -96* and RGS4 inh -14%.
CSc1ccc(/C=C/c2ccc3cccc(O)c3n2)cc1 was read as DRD3 agonist -25, uPA generation 0%, D3 antag -58* and RGS4 inh -50%.
`COc1cccc(OCCCCN2CC(C)OC(C)C2)c1` (configuration not stated) gave DRD3 agonist -8, uPA generation 2%, D3 antag -87* and RGS4 inh -35%.
`C=CCc1ccccc1OCCNCc1ccccc1` gave DRD3 agonist -14, uPA generation -2%, D3 antag -88* and RGS4 inh 2%.
Screening COc1ccccc1C1CCN(Cc2cccc([N+](=O)[O-])c2)CC1 returned DRD3 agonist -23, uPA generation 2%, D3 antag -95* and RGS4 inh 22%.
`CC(CN(C)Cc1ccccc1)OC(=O)c1ccc2c(c1)OCCO2` (configuration not stated) gave DRD3 agonist 0, uPA generation 0%, D3 antag -77* and RGS4 inh -26%.
For Cc1ccc(C(=O)NC(=S)Nc2cccc(NC(=O)c3ccccc3)c2)cc1[N+](=O)[O-] the results were DRD3 agonist -8, uPA generation 3%, D3 antag -68* and RGS4 inh -21%.
`COc1ccc(-c2cc(C)no2)cc1S(=O)(=O)Nc1ccccc1` gave DRD3 agonist -7, uPA generation inconclusive, D3 antag inconclusive and RGS4 inh 4%[56.9 µM].
CCCOc1ncnc2c1[nH]c1ccc(OC)cc12 was read as DRD3 agonist 13, uPA generation 4.5µM*, D3 antag 34 and RGS4 inh 14%.
Screening Cc1oc2ncn(CC(C)C)c(=O)c2c1C(=O)N1CCN(c2cccc(C(F)(F)F)c2)CC1 returned DRD3 agonist 7 and RGS4 inh 0%.
O=C(COc1ccccc1Cl)Nc1ccc2[nH]c(=O)[nH]c2c1 was read as DRD3 agonist 3, uPA generation 1%, D3 antag -61* and RGS4 inh 0%.
Screening CC(=O)c1cccc(CN2CCN(C3CCCCC3)C(CCO)C2)c1 (configuration not stated) returned DRD3 agonist -7, uPA generation 5%, D3 antag -54* and RGS4 inh 3%.
For COc1cccc(NC(=O)Cn2c(=O)n(Cc3nc(-c4ccccc4)no3)c(=O)c3ccccc32)c1 the results were DRD3 agonist -2 and RGS4 inh -6%.
Screening CCOc1ccc(CC(=O)Nc2c(C(=O)c3ccc(F)cc3)oc3ccc(Cl)cc23)cc1OCC returned DRD3 agonist 3 and RGS4 inh 4%.
Cc1ccc2c(c1)N(C(=O)c1ccc(F)cc1)C(C)(C)CC2(C)c1ccccc1 (configuration not stated) was read as DRD3 agonist 2 and RGS4 inh -15%.
Screening Cc1cccc(C)c1NC(=O)C(NC=O)c1ccc(Cl)cc1 (configuration not stated) returned DRD3 agonist -6, uPA generation -5%, D3 antag -56* and RGS4 inh 6%.
N#CC(=C(\N)Sc1ccccc1N)/C(C#N)=C(/N)Sc1ccccc1N was read as RGS4 inh 9.5µM*.
O=C(Cn1ncc(Cl)c(Cl)c1=O)NC(=O)NC1CCCCC1 was read as DRD3 agonist -13, uPA generation 6%, D3 antag -68* and RGS4 inh -12%.
`Cc1ccc(NC(=O)C2CCCN(S(=O)(=O)c3cccs3)C2)c(C)c1` (configuration not stated) gave DRD3 agonist 4 and RGS4 inh -8%.
For CCCCNCCCOc1cc(Cl)ccc1Cl the results were DRD3 agonist -17, uPA generation -6%, D3 antag inconclusive and RGS4 inh 24%.
Screening COc1cccc(OCCCCN2CCCCC2)c1 returned DRD3 agonist -33, D3 antag -83* and RGS4 inh 30%.
`NC(=O)c1c(N)[nH]c(C(=O)c2ccccc2)c1-c1ccccc1Br` gave DRD3 agonist -6 and D3 antag -52*.
For O=C(NCCCN1CCCC1)c1ccc2c(c1)N(Cc1ccc(F)cc1)C(=O)c1ccccc1S2=O (configuration not stated) the results were DRD3 agonist -15, uPA generation -16%, D3 antag inconclusive and RGS4 inh 13%.
`CC(C)Oc1ccc(CNC(=O)CCn2c(=O)c3cccn3c3ccc(F)cc32)cc1` gave DRD3 agonist -15 and RGS4 inh -25%.
O=C(c1ccc2c3n(nc2c1)-c1ccccc1CO3)N1CCCCC1 was read as DRD3 agonist 9, uPA generation 4.5µM*, D3 antag inconclusive and RGS4 inh -9%.
Screening Cc1ccc(CCNC(=O)C2COc3ccccc3C2)cc1 (configuration not stated) returned DRD3 agonist 4 and RGS4 inh 12%.
`COc1cccc(CNS(=O)(=O)c2ccccc2Br)c1OC` gave DRD3 agonist 32*, uPA generation -3%, D3 antag 6 and RGS4 inh inconclusive.
For CCn1c(=S)sc2c(=O)n(CC(=O)Nc3ccccc3)c(C)nc21 the results were DRD3 agonist -8, uPA generation 1%, D3 antag -29 and RGS4 inh -6%[56.9 µM].
`COc1ccc(Cl)cc1C(=O)NCCS(=O)(=O)N1CCN(c2ccccc2OC)CC1` gave DRD3 agonist 8 and RGS4 inh 2%.
Cc1ccc(OCCN2CCN(c3nc(NCc4ccco4)c4ccccc4n3)CC2)cc1 was read as DRD3 agonist -26, uPA generation -7%, D3 antag -78* and RGS4 inh -49%.
`O=C(CN1CCN(c2ncc(C(F)(F)F)cc2Cl)CC1)N1CCN(c2ncc(C(F)(F)F)cc2Cl)CC1` gave DRD3 agonist 0, uPA generation 3%, D3 antag -61* and RGS4 inh 26%.
`COc1cnc(-c2ccccn2)nc1N(C)C` gave DRD3 agonist -32, uPA generation -10%, D3 antag inconclusive and RGS4 inh -13%.
`Cc1ccc(OC(=O)CSc2nnc(-c3ccc4c(c3)OCO4)o2)c(C)c1` gave DRD3 agonist 6 and RGS4 inh 28%.
CCOC(=O)c1ccc(NC(=O)Cn2cnc3sc(C(=O)OCC)c(C)c3c2=O)cc1 was read as DRD3 agonist 3 and RGS4 inh -2%.
For CCc1c(C2CC2)ncn1Cc1cccc(-c2ccccc2)c1 the results were DRD3 agonist -14 and D3 antag -95*.
C/C(=N\NC(N)=O)c1cc(Cl)cc(Cl)c1O was read as DRD3 agonist -26, uPA generation 3%, D3 antag -82* and RGS4 inh 12%.
For CC(=O)Nc1c(C)nn(-c2ccccc2)c1N1CCC(C(=O)Nc2ccccc2F)CC1 the results were DRD3 agonist 7 and RGS4 inh -13%.
